Assay outcomes (PubChem BioAssay)
D1 antagonist = Antagonist of Human D 1 Dopamine Receptor: qHTS; D(1A) dopamine receptor (Homo sapiens), P21728; HEK293 TREx D1 cells, calcium flux, dopamine EC80; active compounds read low; activity change, negative = inhibition, % at 10 µM; 360,000 compounds, 3.2% hits; in the data active = activity change below about -30%
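Tetracycline-induced HEK293 Trex D1 cells, force-coupled to calcium, dye-loaded; compounds added and read 180 s, then EC80 dopamine added and calcium flux tracked kinetically another 180 s.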
D1 ag = Allosteric Agonists of the Human D1 Dopamine Receptor: qHTS; D(1A) dopamine receptor (Homo sapiens), P21728; HEK293 T-REx D1 cells, calcium flux, agonist mode; activation, % at 2 µM; 360,000 compounds, 1% hits; AID 504660, 2011
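Agonism was scored from calcium flux recorded over 180 s (1 read/s) after pintool compound addition, following a 10-cycle baseline. Cells were inducible force-coupled HEK293 TREx D1, plated overnight at 30 C and loaded with no-wash calcium dye.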
TRHR PAM = qHTS for Small Molecule Agonists and Allosteric Enhancers of Human TRH Receptor: Primary Screen for Enhancers; Thyrotropin-releasing hormone receptor (Homo sapiens), P34981; TRHR cells, fluo-8 calcium fluorescence, EC20 TRH enhancement; enhancement, % at 2 µM; 360,000 compounds, 0.66% hits; in the data active = enhancement above about 30%
Target sequence (P34981 whole entry, looked up): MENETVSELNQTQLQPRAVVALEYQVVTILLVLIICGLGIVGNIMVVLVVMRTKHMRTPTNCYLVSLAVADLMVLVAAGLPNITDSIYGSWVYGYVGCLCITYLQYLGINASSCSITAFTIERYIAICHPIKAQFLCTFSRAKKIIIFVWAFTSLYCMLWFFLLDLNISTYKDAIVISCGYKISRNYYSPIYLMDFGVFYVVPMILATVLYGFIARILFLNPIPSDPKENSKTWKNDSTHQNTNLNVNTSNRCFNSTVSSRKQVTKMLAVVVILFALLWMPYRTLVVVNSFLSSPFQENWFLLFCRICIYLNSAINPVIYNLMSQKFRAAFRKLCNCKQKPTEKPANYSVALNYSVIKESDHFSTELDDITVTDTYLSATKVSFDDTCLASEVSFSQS
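Enhancer read-out: after compound pinning and an initial kinetic agonist-mode read, an EC20 of TRH (10 nM final) was injected and fluo-8 calcium signal (Ex 480/Em 530) followed at 1 s/cycle for 100 cycles in TRHR-expressing cells.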
LDHA inh = qHTS assay for inhibitors of human lactate dehydrogenase. L-lactate dehydrogenase A chain (Homo sapiens), P00338. purified LDHA, NADH/diaphorase-resazurin fluorescence; active compounds read low. activity change, % (values are at about 110 or 230 µM). 480,000 compounds, 0.15% hits; in the data active = activity change below about -30%
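LDH5 2 nM; NADH 0.06 mM, pyruvate 0.2 mM; 200 mM Tris pH 7.4, EDTA, Tween-20; 5 min RT. Detection: diaphorase 0.133 mg/mL + resazurin 37 µM, fluorescence ex540/em590 at 0 and 20 min; normalized to enzyme-free and DMSO wells.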
D1 PAM = Potentiators of Human D1 Dopamine Receptor: qHTS; 360,000 compounds, 0.036% hits; HEK293 TREx D1 cells, calcium flux, dopamine EC20 potentiation; AID 504651, 2011; potentiation, % at 10 µM; in the data active = potentiation above about 30%
TRHR agonist = qHTS for Small Molecule Agonists and Allosteric Enhancers of Human TRH Receptor: Primary Screen for Agonists. Thyrotropin-releasing hormone receptor (Homo sapiens), P34981. TRHR cells, calcium flux fluo-8, FDSS agonist mode. activation, % at 2 µM. 360,000 compounds, 0.18% hits
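TRHR-expressing cells, plated overnight in medium with 10% serum, were loaded with fluo-8 calcium dye at room temperature. After a 10 s baseline, library compound was pin-added and calcium release was recorded kinetically (ex 480/em 530) as agonist response.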
Numbers stand for hits; . = inactive; / = not tested or not shown. Rows were chosen to be rich in hits. Some 3.6% of all compounds tested hit in one or more screens of this group. Rule as the data show it, unless noted: active = activation above about 30%; inactive = the rest.

SMILES	D1 antagonist	D1 ag	TRHR PAM	LDHA inh	D1 PAM	TRHR agonist
CC1=NN(C(=O)c2ccccc2-n2cccc2)C(O)(C(F)(F)F)C1 (stereo not given)	-50	.	.	.	.	.
CC1CCN(CCCCOc2ccc(Cl)cc2)CC1	.	.	.	.	.	.
CN(c1ccccc1)S(=O)(=O)c1cccc(NC(=O)CCNC(=O)c2ccccc2)c1	-43.3	.	.	.	.	.
Cc1cc(C)c(NC(=O)Cn2nnc(-c3nc(-c4ccc(F)cc4)no3)c2N)c(C)c1	/	/	/	.	/	/
Fc1cccc(NC(=S)NCCc2c[nH]c3ccccc23)c1	/	/	/	.	/	/
CCc1cccc(NC(=O)C(Cc2ccccc2)NS(=O)(=O)c2ccc3c(c2)oc(=O)n3C)c1 (stereo not given)	.	30.7	.	.	.	.
CC(C)(C)CC(C)(C)NC(=O)Nc1cccc([N+](=O)[O-])c1	-41	.	.	.	.	.
CCOC(=O)c1sc(NC(=O)Nc2ccc(Cl)cc2)cc1C	-57.9	.	.	.	.	.
Cc1ccccc1NC(=S)NCC1CCN(C(C)c2ccccc2)C1 (stereo not given)	-36	.	.	.	.	.
O=C(NNc1c(Cl)cccc1Cl)c1c(F)cccc1Cl	-35	.	.	.	.	.
CCN1CN=C(NS(=O)(=O)c2ccc(C)cc2)NC1	/	34	.	.	.	.
COc1cccc(OC)c1OCCOc1ccc(C(=O)c2ccccc2)cc1	-35	.	.	.	.	.
CC(C)(C)c1ccc(C(=O)Nc2cccc([N+](=O)[O-])c2)cc1	.	.	.	.	.	.
COCCN(CCOC)C(=O)c1cccc2c(=O)c(C)c(-c3ccccc3)oc12	/	/	/	.	/	/
CC1(C)CC(=O)C/C(=N/NC(=O)c2ccccc2I)C1	/	/	/	.	/	/
C#CCOCCOCCOCCNc1nc(N2CCOCC2)nc(N2CCN(C(=O)[C@H](CCCCN)n3cc([C@@H](N)C(C)CC)nn3)CC2)n1 (stereo not given in full)	-35	.	.	.	.	.
O=C(NCCCn1ccnc1)c1cccc(S(=O)(=O)Nc2ccc(F)cc2)c1	.	.	.	.	.	.
O=C(/C=C/c1cccc([N+](=O)[O-])c1)c1ccc(OC(F)F)cc1OC(F)F	/	/	/	.	/	/
O=C(NCC1(N2CCCCC2)CCCCC1)c1cccc(S(=O)(=O)Nc2ccc(F)cc2)c1	-38	.	.	.	.	.
CC(C)(C)c1ccc(-n2ncc3c2CCCC3NC(=O)CN2CCOC2=O)cc1 (stereo not given)	-42	.	.	.	.	.
COc1ccc(NC(=O)CSc2nc(O)c(Cc3ccccc3)c(=O)[nH]2)cc1	.	.	31.7	.	.	.
CCOC(=O)c1sc(NC(=O)CSc2n[nH]c(-c3ccccc3)n2)c(C#N)c1C	-36.3	.	.	.	.	.
Cc1nc(-c2ccccc2)sc1-c1ccc(SCC(=O)Nc2ccccc2)nn1	.	.	.	.	.	.
COc1ccc(CCNC(=O)CCc2cn(Cc3ccccc3Cl)c3ccccc23)c(OC)c1	-35.9	.	.	.	.	.
CCOC(=O)C1=C(C)OC(=CC=Cc2ccccc2)C1=O	/	/	/	.	/	/
SMILES	D1 antagonist	D1 ag	TRHR PAM	LDHA inh	D1 PAM	TRHR agonist
CN(Cc1cnn(C)c1)Cc1nc(-c2ccc(Cl)cc2)no1	.	.	.	.	.	.
C=CCNC(=O)C(C)OC(=O)c1cc2ccc(OC)cc2nc1C (stereo not given)	/	/	/	.	/	/
O=c1oc2cc(O)ccc2c(O)c1-c1ccccc1	/	/	/	.	/	/
O=S(=O)(c1ccc(-c2ccccc2)cc1)N1CCCCC1	-35	.	.	.	.	.
CC(C)NC(=O)c1ccc2c(c1)nc1n2CCN(CCc2ccccc2)C1	/	/	/	.	/	/
O=C(Nc1ccc(N2CCN(C(=O)c3ccccc3F)CC2)cc1)c1ncn[nH]1	.	.	33	.	.	.
CCCCC(=O)N/N=C(\C)Cc1ccccc1	/	/	/	.	/	/
NC(=O)c1ccc(/C=N/O)nc1	.	.	38	.	.	.
CC1CN(C(=O)N2CCC(C(=O)NCCCc3ccccc3)CC2)c2cc(Cl)ccc2O1 (stereo not given)	-57	.	.	.	.	.
O=C(Cn1cnc2ccccc2c1=O)N1CCN(c2ccccc2)CC1	-36	.	.	.	.	.
O=C(NC12CC3CC(CC(C3)C1)C2)C1CCN(S(=O)(=O)Cc2ccc(F)cc2)CC1	/	/	/	.	/	/
COc1ccc(C)cc1NC(=O)CSc1nnc(CN2CCCCC2)n1-c1ccc(F)cc1	/	/	/	.	/	/
CCc1ccc(-c2nc(-c3ccc4c(c3)CC(=O)N4C)cs2)cc1	/	/	/	.	/	/
COc1ccc(CCNC(=O)c2cccc3c(=O)c(C)c(-c4ccccc4)oc23)cc1OC	/	/	/	.	/	/
Cc1cc2c(cc1C)NC(c1ccccc1)C1=C(CC(C)(C)CC1=O)N2 (stereo not given)	/	/	/	.	/	/
COc1cccc(-c2nc3ccccc3s2)c1O	.	.	.	.	.	.
CN1CCC(N(C)S(=O)(=O)c2ccc(NC(=O)COc3ccc([N+](=O)[O-])cc3)cc2)CC1	.	34	.	.	.	.
CCOC(=O)c1ccccc1NC(=O)CN(c1ccc(OCC)cc1)S(C)(=O)=O	.	.	35	/	.	.
C/C(=N\NC(=O)c1c(C)nc2ccccn12)c1ccccc1F	.	.	.	.	.	.
COc1cc2[nH]c(=O)n(CCC(=O)NCCCN3CCN(c4ccccc4F)CC3)c(=O)c2cc1OC	-42.4	.	.	.	.	.
COc1cc(OC)c(NC(=O)CSc2nncn3c2cc2oc(C)cc23)cc1Cl	/	/	/	.	/	/
O=C(Nc1ccc2c(c1)CCC2)c1cc2ncccn2n1	/	/	/	.	/	/
Cc1ccc2c(C)c(C(=O)Nc3nonc3-c3cccs3)oc2c1C	/	/	/	.	/	/
Cc1oc(-c2ccccc2)cc1C(=O)NC1CCN(Cc2ccccc2)CC1	-85	.	.	.	.	.
COc1ccc(N2CCN(C(=O)c3cnn(-c4ccc(OC)cc4)c3C3CCN(C(=O)OC(C)(C)C)CC3)CC2)cc1	-31	.	.	.	.	.
CCOc1ccc(S(=O)(=O)N(C(=O)c2ccncc2)c2ccc3oc(C)c(C(=O)OC)c3c2)cc1	-46	.	.	.	.	.
Cc1cc(C)n2ncc(-c3noc(C(=O)NCC(O)c4ccccc4)n3)c2n1 (stereo not given)	/	/	/	.	/	/
